{"source": "PubChem BioAssay AID1117291", "about": "(Broad Institute, 2014)", "note": "Measured potencies and affinities stand elsewhere. Results filed as inconclusive are left out. Activity calls are given as the source filed them.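 How the source made its calls: active means compound whose fitted half-maximal potency lies at or below double its highest tested dose in every test; inconclusive means tests disagree, or a flat partial loss, or a poor fit; inactive means every test inactive.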"}
{"experiment": "hepatoma cell viability loss – CellTiter-Glo luminescence, dry powder, set 20, cytotoxicity control, dose response (AID 1117291)", "conditions": "HepG2 viability, CellTiter-Glo ATP luminescence, 72 h; series mostly up to 26 µM"}
{"molecule": "CC(=O)N1CCN(C(=O)C2(NC(=O)Nc3cccc(F)c3)CCCCC2)CC1", "outcome": "inactive"}
{"molecule": "CC(=O)N1CCN(C(=O)C2(NC(=O)Nc3ccccc3F)CCCCC2)CC1", "outcome": "inactive"}
{"molecule": "CC(=O)N1CCN(C(=O)C(C)(C)NC(=O)Nc2ccc(C)cc2)CC1", "outcome": "inactive"}
{"molecule": "CC(=O)N1CCN(C(=O)C2(NC(=O)Nc3ccc(C(C)C)cc3)CCCC2)CC1", "outcome": "inactive"}
{"molecule": "CC(=O)N1CCN(C(=O)C2(NC(=O)Nc3ccccc3C(F)(F)F)CCCCC2)CC1", "outcome": "inactive"}
{"molecule": "O=[N+]([O-])c1cccc(S(=O)(=O)Nc2cc(C(F)(F)F)ccc2N2CCCCC2)c1", "outcome": "inactive"}
